HP1b chromo inh: HTS for Inhibitors of HP1-beta Chromodomain Interactions with Methylated Histone Tails | AID 540317, 2011 | AlphaScreen HP1-beta / biotin-H3K9me3 peptide binding | Potency, µM (highest dose often 114 µM), usual class: inhibitors | 0.56% of 390,000 active | Chromobox protein homolog 1 (Homo sapiens), P83916; further: nearly all actives have a fitted effect of over 70% in size
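AlphaScreen: HP1-beta (50 nM) preformed 30 min with biotin-H3(1-18)K9me3 peptide (50 nM) in PBS pH 7.4, 0.01% Tween-20. Compound added for 30 min at RT, then streptavidin donor/nickel chelate acceptor beads (10 ug/mL) for 30 min.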
TDP1 inh: qHTS Assay for Inhibitors of Tyrosyl-DNA Phosphodiesterase (TDP1) | Tyrosyl-DNA phosphodiesterase 1 (Homo sapiens), Q9NUW8 | recombinant TDP1, AlphaScreen DNA substrate cleavage | Potency, µM (titrated, usually from 130 µM), hits mostly inhibitors | 0.28% of 350,000 active | AID 485290, 2010; further: nearly all actives have a fitted effect of over 40% in size
Target sequence (Q9NUW8 whole entry, looked up): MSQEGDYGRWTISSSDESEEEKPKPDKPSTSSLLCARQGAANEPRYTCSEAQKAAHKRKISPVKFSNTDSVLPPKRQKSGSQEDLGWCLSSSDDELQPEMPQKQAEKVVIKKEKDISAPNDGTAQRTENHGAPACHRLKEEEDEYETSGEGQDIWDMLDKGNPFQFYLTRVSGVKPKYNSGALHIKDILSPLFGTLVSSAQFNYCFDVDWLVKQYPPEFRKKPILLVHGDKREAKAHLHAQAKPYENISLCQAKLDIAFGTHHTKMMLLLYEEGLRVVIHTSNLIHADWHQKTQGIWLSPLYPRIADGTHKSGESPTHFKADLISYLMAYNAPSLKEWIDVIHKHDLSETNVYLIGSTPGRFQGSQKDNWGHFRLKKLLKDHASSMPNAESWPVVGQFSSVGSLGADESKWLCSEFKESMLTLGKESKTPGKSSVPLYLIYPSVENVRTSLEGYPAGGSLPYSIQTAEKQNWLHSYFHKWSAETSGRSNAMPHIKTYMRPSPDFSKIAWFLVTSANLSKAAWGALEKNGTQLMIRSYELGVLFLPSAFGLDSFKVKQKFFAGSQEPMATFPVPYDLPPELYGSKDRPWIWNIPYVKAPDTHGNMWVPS
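E. coli-derived human Tdp1, 1 nM final. Cpd preinc 15 min RT; substrate 15 nM final, 5 min RT; AS bead mix 10 ug/ml final, 10 min RT. Signal loss = tyrosine-FITC cleavage. No-enzyme wells = max signal.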
Sfp PPTase inh: qHTS Assay for Inhibitors of Bacillus subtilis Sfp phosphopantetheinyl transferase (PPTase). 4'-phosphopantetheinyl transferase ffp (Bacillus subtilis), Q9F4F7. Biochemical Sfp PPTase activity, qHTS. Potency, µM, hits mostly inhibitors. 3.5% of 310,000 active;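 further: the enzyme is Sfp with the accession as filed and its product quenches rhodamine fluorescence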
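Fluorescence-quenching assay with 15 nM Sfp, 5 uM rhodamine-CoA and 12.5 uM BHQ-2-labelled ybbR peptide in pH 7.6 Hepes/MgCl2 buffer. Enzyme was pre-incubated with compound for 15 min at room temperature. Rate was taken from the 30-min fluorescence change (525/598 nm).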
JMJD2A Tudor: qHTS Assay for Inhibitors of JMJD2A-Tudor Domain; Potency, µM (doses to about 114 µM), usual class: inhibitors; 4.4% of 390,000 active; AlphaScreen JMJD2A-Tudor / H3K4me3 peptide binding; Lysine-specific demethylase 4A (Homo sapiens), O75164; AID 504339, 2011; further: nearly all actives have a fitted effect of over 50% in size
BAZ2B block: qHTS Assay for Inhibitors of BAZ2B; Potency, µM (highest dose often 114 µM), most hits filed as inhibitors; AlphaScreen BAZ2B-H3K14Ac peptide displacement; Bromodomain adjacent to zinc finger domain protein 2B (Homo sapiens), Q9UIF8; 4.4% of 360,000 active; further: nearly all actives have a fitted effect of over 60% in size
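AlphaScreen luminescence quantifies BAZ2B engagement of H3K14Ac peptide; the protein and biotinylated peptide are both at 50 nM final, buffer PBS pH 7.4 with 0.01% Tween-20, all steps at room temperature.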
G9a block: qHTS Assay for Inhibitors of Histone Lysine Methyltransferase G9a; Histone-lysine N-methyltransferase EHMT2 (Homo sapiens), Q96KQ7; G9a H3K9 monomethylation, AlphaScreen, 2 h; Potency, µM (titrated, usually from 102 µM), actives largely listed as inhibitors; 8.8% of 350,000 active; AID 504332, 2011; further: nearly all actives have a fitted effect of over 75% in size
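Readings reflect AlphaScreen signal from monomethyl-H3K9 antibody detection. HMT at 20 nM; substrate b-H3K9 500 nM; cofactor SAM 20 uM; 2 h RT reaction; compounds tested as titrations in qHTS with 15 min preincubation.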
A number is an active result; – = inactive; ? = inconclusive; · = no result shown; ! = not active in a repeat; [ ] = another dose, or the depositor's remark. A selection: hits, their analogues and other compounds. The true share with any hit is near 12%. The call rests on the fitted dose curve; in most records, active means well fitted curve in the direction sought with a large enough effect; inconclusive means small, poorly fitted or top-dose-only effect, or another doubt; inactive means no such curve, though single readings can be large; an effect the other way counts as inactive or inconclusive.

SMILES | HP1b chromo inh | TDP1 inh | Sfp PPTase inh | JMJD2A Tudor | BAZ2B block | G9a block
N[C@@H](Cn1cc(I)c(=O)[nH]c1=O)C(=O)O | · | – | ? | · | · | 35.5µM
Cn1c(=O)oc2cc(S(=O)(=O)N3CCCC(C(=O)NCc4ccccc4Cl)C3)ccc21 (stereo unspecified) | – | – | · | – | – | –
COc1ccc(/C=C2/C(=O)N(c3ccccc3)N=C2C)cc1 | 50µM | · | · | 20µM | · | ·
OC(CNC1CCCCCCC1)c1ccccc1 (stereo unspecified) | · | – | – | · | ? | 14µM
CCOC(=O)CNC(=O)CSP(=S)(OCC)OCC | – | – | 79µM | – | – | ?
CC12C=CC(=O)C=C1CCC1C2=CCC2(C)C1CC[C@@H]2C(=O)CN1CCN(c2cc(N3CCCC3)nc(N3CCCC3)n2)CC1 (stereo partly specified) | · | – | ? | · | · | 13µM
OC(c1ccc(Cl)cc1)(c1ccc(Cl)cc1)C(Cl)(Cl)Cl | · | – | · | · | · | ·
CC(C)(O)[C@@H]1[C@H]2OC(=O)[C@@H]1[C@]1(O)C[C@H]3O[C@]34C(=O)O[C@H]2[C@@]14C (tested in a mixture with another compound) | · | – | – | · | · | ·
O=c1[nH]c(=S)[nH]c(O)c1N=Nc1ccc(-c2ccccc2)cc1[N+](=O)[O-] | · | – | 79.4µM | · | 7.94µM | 11.2µM
COc1cc2c(c(OC)c1OC)-c1ccc(O)c(=O)cc1[C@@H](NC(C)=O)CC2 | – | – | – | 56.2µM | · | ·
O=c1[nH]c(=S)[nH]c(O)c1N=Nc1cc2c(cc1[N+](=O)[O-])OCO2 | – | – | – | – | – | 50.1µM
CN1C(=O)C(=Cc2sc(=O)n(-c3ccccc3)c2N2CCCCC2)C(=O)N(C)C1=O | – | · | – | – | ? | 50µM
Cc1cc(C=C2C(=O)NC(=S)NC2=O)c(C)n1-c1ccc2c(c1)OCO2 | – | – | 45µM | ? | ? | 11µM
CC[N+](CC)(CC)CCOc1cccc(OCC[N+](CC)(CC)CC)c1OCC[N+](CC)(CC)CC | – | – | ? | 22.4µM | – | 5.32µM!
CCCCCc1cc(O)cc(O)c1 | · | – | · | · | · | ·
Cc1cc(C=C2C(=O)NC(=O)NC2=O)c(C)n1-c1ccc2c(c1)OCO2 | – | – | – | – | – | ?
CN1CCN(c2nc3ccccn3c(=O)c2C=C2C(=O)N(C)C(=O)N(C)C2=O)CC1 | – | – | – | – | – | ?
O=c1[nH]c(=O)n(-c2cccc3ccccc23)c(O)c1C=NCCCn1ccnc1 | – | – | – | – | 56µM | –
O=[N+]([O-])c1ccc(CNCCc2ccccc2)cc1 | ? | · | – | 20µM | 50µM | 7.9µM
c1nc[nH]n1 | · | – | · | · | · | ·
Oc1cccc(Nc2ncnc3sc4c(c23)CCCC4)c1 | – | – | · | 89.1µM | – | –
COc1ccccc1-n1c(O)c(C=NCCCn2ccnc2)c(=O)[nH]c1=O | – | – | – | – | – | –
CCC[C@@H]1CC2=CC(=O)CC[C@]2(C)[C@@H]2CC[C@@]3(C)[C@H](CC[C@]3(O)CCC(=O)O)[C@H]12 | · | ? | – | · | · | ·
O=c1[nH]c(=O)n(Cc2ccco2)c(O)c1C=NCCN1CCOCC1 | – | – | – | – | – | ?
C=C1CC[C@H](O)C/C1=C/C=C1\CCC[C@]2(C)[C@@H]([C@H](C)CCCC(C)C)CC[C@@H]12 | · | – | – | · | · | 16µM!
SMILES | HP1b chromo inh | TDP1 inh | Sfp PPTase inh | JMJD2A Tudor | BAZ2B block | G9a block
NS(=O)(=O)c1ccc(N=Nc2c(O)[nH]c(=S)[nH]c2=O)cc1 | – | – | – | – | – | ·
CN(C)C(=S)SC(=S)N(C)C | · | – | 11µM | · | · | 2.5µM
C/C=C(\C)CN1CCN(c2ccccc2F)CC1 | ? | · | – | 3.2µM | ? | ?
CN1/C(=C\C=C2C(=O)NC(=S)NC2=O)C(C)(C)c2ccccc21 | – | – | – | – | ? | ?
CCOC(=O)c1c(C)n(Cc2ccco2)c2ccc(O)cc12 | – | · | 45µM | – | ? | 8.9µM
COC(=O)c1c(C)n(Cc2ccc3c(c2)OCO3)c2ccc(O)cc12 | – | – | – | ? | ? | 35µM
O=[N+]([O-])c1ccccc1CNCCc1ccc(F)cc1 | ? | – | – | 10µM | 50µM | 7.9µM
O=C1CC2OCC=C3CN4CCC56c7ccccc7N1C5[C@H]2[C@H]3C[C@H]46 (stereo partly specified) (tested in a mixture with another compound) | · | · | – | · | · | –[12.7 µM]
CC/C(=N\NC(N)=O)c1c(O)[nH]c(=O)[nH]c1=O | – | – | ? | – | – | ?
Cc1cc(/C=C2\C(=O)NC(=O)N(c3ccc(Cl)cc3)C2=O)c(C)n1C | – | – | – | – | – | ·
CC(C)[C@]1(NC(=O)[C@@H]2C=C3c4cccc5[nH]cc(c45)C[C@H]3N(C)C2)O[C@@]2(O)C3CCCN3C(=O)[C@H](Cc3ccccc3)N2C1=O (stereo partly specified) | · | – | – | · | · | ·
Cc1ccc(N2C(=O)NC(=O)/C(=C\c3cnc(-c4ccccc4)nc3)C2=O)cc1 | – | · | 56µM | ? | – | ?
O=[N+]([O-])c1cccc(CN2CCN(Cc3ccc(Br)cc3)CC2)c1 | ? | – | ? | 20µM | 20µM | 3.5µM
Cc1oc(-c2cccc(Cl)c2)nc1CN1CCC(C(=O)NCCCN2CCN(c3ccc(F)cc3)CC2)CC1 | – | – | · | – | 22µM | ?
Fc1ccc(C(OCCN2CCN(C/C=C/c3ccccc3)CC2)c2ccc(F)cc2)cc1 | · | – | 45µM | · | · | 11µM
Cc1cc(C)cc(N2C(=O)NC(=O)/C(=C\C=C\c3ccco3)C2=O)c1 | ? | – | 45µM | ? | ? | 11µM
Cc1ccccc1CC(=O)N(CCN(C)C)CC1CCCN(Cc2ccccc2F)C1 (stereo unspecified) | – | · | – | – | – | –
Cc1ccc(NP(=O)(Nc2ccc(C)cc2)Oc2ccccc2)cc1 | – | – | – | – | – | –
CC[C@H](CC[C@H](C)[C@@H]1CC[C@@H]2[C@H]3CC=C4C[C@@H](O)CC[C@]4(C)[C@H]3CC[C@]21C)C(C)C | · | –[21 µM] | – | · | · | –[21.5 µM]
O=[N+]([O-])c1cccc(C2N3CCCN23)c1 (stereo unspecified) | – | – | – | – | – | –
CC(C)C[C@H](NC(=O)CNC(=O)[C@H](CCC(N)=O)NC(=O)[C@H](Cc1ccc(O)cc1)NC(=O)[C@@H](NC(=O)[C@H](Cc1ccc(O)cc1)NC(=O)CNC(=O)[C@@H](N)CCCN=C(N)N)C(C)C)C(=O)O | · | – | – | · | · | ·
Oc1ccc(/C=N/NP(=S)(c2ccccc2)c2ccccc2)cc1 | ? | – | ? | ? | ? | ?
CCN(CC)/[N+]([O-])=N/O | · | – | – | · | · | –[2.33 µM]
ClC=CCl | · | – | · | · | · | ·
C#CCOCCOCCOCCNc1nc(N2CCN(C(=O)CCCCCCCCCCNC(=O)[C@H]([C@@H](C)CC)n3cc(CCCCN=C(N)N)nn3)CC2)nc(N2CCN(C(=O)CCCCCCCCCCNC(=O)[C@H](CO)n3cc(CCCCCN)nn3)CC2)n1 | ? | – | · | 56µM | 50µM | –[2.33 µM]
O=[N+]([O-])c1c(Cl)cccc1-c1c[nH]cc1Cl | · | · | – | · | · | ?
COc1ccccc1N1C(=O)CC(=O)NC1=O | – | – | – | – | 50µM | –
